IL1B secr inh: inhibitors of inflammasome signaling (IL-1 beta secretion); 4.7% of 360,000 active; THP-1 LPS/ATP IL-1B secretion, AlphaLISA, 16 h; active compounds read low; activity change, % at 57.5 µM; AID 743279; in the data active = activity change below about -50%; inconclusive = mostly about -30% to -49%; note: % is set by controls: 0 for no effect and ±100 for the full control effect
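THP-1 cells pretreated 1 hr with compounds (up to 57.5 uM final), then stimulated with LPS (250 ng/mL final) plus ATP (1.25 mM final); secreted IL-1B measured by AlphaLISA after 16 hr, decreased signal indicating inhibition.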
D3 antag: D3 dopamine receptor (human) antagonism | 2.5% of 360,000 active | D3R cells, DiscoveRx beta-arrestin luminescence, antagonist mode; active compounds read low | AID 652054 | max response, negative = inhibition, %; in the data active = max response below about -50%; inconclusive = no clear call, values can overlap the other calls; note: % is set by controls: 0 for no effect and ±100 for the full control effect
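Cells expressing the human receptor were seeded at 1500 cells/well, incubated overnight at 37 degrees C in 5% CO2, then exposed to library compounds with dopamine controls for 90 minutes at 37 degrees C before luminescent detection.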
TDP1 cell noCPT: qHTS for Inhibitors of human tyrosyl-DNA phosphodiesterase 1 (TDP1): qHTS in cells in absence of CPT; DT40 Tdp1-/- hTDP1 cells, no CPT, ATP luminescence, 48 h; 15% of 420,000 active; AID 686978, 2013; Potency, µM (top dose mostly 46.2 µM), for the others: at the highest dose activity change, negative = growth inhibition, actives largely listed as inhibitors; note: potency is the fitted concentration of half-maximal effect; % is set by controls: 0 for no effect and ±100 for the full control effect; nearly all actives have a fitted effect of over 55% in size
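No-CPT arm: Tdp1-/-;hTDP1 DT40 cells (400/well) plus compounds, incubated ≥48 hr at 37 °C. Readout CellTiter-Glo luminescence.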
D3 ag: D3 dopamine receptor (human) agonism | D3R DiscoveRx beta-arrestin cells, luminescence, 90 min | max activation, % | 0.58% of 410,000 active; in the data active = max activation above about 30%; note: 0% is about no effect
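Agonist-mode cell screen: cells plated at 1500/well and incubated overnight at 37 °C, then exposed to library compounds for 90 min at 37 °C. Detection reagent was added for 30–60 min at room temperature, and luminescence was read.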
DT40 TDP1 CPT: DT40-hTDP1 cell growth loss with CPT | Potency, µM (series often up to 46.2 µM), for the others: top-dose activity change, negative = growth inhibition, most hits filed as inhibitors | chicken DT40 Tdp1-/-;hTDP1 cells + 20 nM CPT, ATP luminescence, 48 h | AID 686979 | 12% of 420,000 active; note: potency is the fitted concentration of half-maximal effect; % is set by controls: 0 for no effect and ±100 for the full control effect; nearly all actives have a fitted effect of over 55% in size
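Chicken DT40 Tdp1-/- cells stably complemented with human TDP1 were seeded at 400 cells/well in medium containing 20 nM camptothecin, exposed to pin-transferred compounds, and grown at 37 °C for at least 48 hr. Viability was read as ATP luminescence.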
ClpP mod: qHTS Assay for Activators of ClpP; ATP-dependent Clp protease proteolytic subunit (Bacillus subtilis (strain 168)), P80244; purified B. subtilis ClpP, FRET peptide cleavage, 20 min; Potency, µM (series often up to 57.5 µM), inactives show at the highest dose activity change, negative = active; 1.9% of 340,000 active; AID 651965, 2013; active = well fitted falling curve with a large enough effect; inconclusive = small, poorly fitted or top-dose-only effect; inactive = no such curve, though single readings can be large or run the other way; note: potency is the fitted concentration of half-maximal effect; the source files actives as falling curves though it sought activators and does not explain the sign; nearly all actives have a fitted effect of over 65% in size
Target sequence (P80244 whole entry, looked up): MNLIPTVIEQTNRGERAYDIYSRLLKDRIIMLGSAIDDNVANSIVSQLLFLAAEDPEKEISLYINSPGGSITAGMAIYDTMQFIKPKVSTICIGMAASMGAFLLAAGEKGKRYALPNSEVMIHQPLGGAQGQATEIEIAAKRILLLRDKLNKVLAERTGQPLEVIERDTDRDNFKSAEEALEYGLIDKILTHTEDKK
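ClpP 10 microg/mL final, pH 8 Tris/KCl buffer with BSA, glycerol, Tween-20; compound pinned in; FRET-FV substrate; RT 20 min; Ex320/Em430; ΔFRET vs ADEP 5.8 microM, DMSO, no enzyme.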
The depositor's hits bear a star; i = inactive; u = inconclusive; x = no result shown. An excerpt weighted towards active compounds, which were near 21% of everything screened. Unless noted, calls come from the whole dose curve; as a rule, active = well fitted inhibition curve with a large enough effect; inconclusive = small, poorly fitted or top-dose-only effect; inactive = flat fitted curve, though single readings scatter.

SMILES	IL1B secr inh	D3 antag	TDP1 cell noCPT	D3 ag	DT40 TDP1 CPT	ClpP mod
N#Cc1c(N2CCN(c3ccc([N+](=O)[O-])cc3)CC2)[n+](=O)c2ccc(Cl)cc2n1[O-]	-2	0	1.2µM*	-11	0.46µM*	2%
COc1cc(N2N=C(c3ccccc3)CC2c2ccccc2)c(C=O)cc1C=O (stereo not drawn)	8	-10	18µM*	-6	u	0%
COCc1nnc(NC(=O)c2ccc(S(=O)(=O)N3CCCCCC3)cc2)o1	15	0	u	-1	-29%	0%
Cc1[nH]c2ccccc2c1C1(O)C(=O)N(Cc2ccc3c(c2)OCO3)c2ccccc21 (stereo not drawn)	12	u	5.2µM*	-5	3.3µM*	-2%
CCN(C[C@H]1N[C@@](Cc2ccccc2)(C(=O)OC)[C@H]2C(=O)N(Cc3ccccc3)C(=O)[C@@H]12)S(=O)(=O)c1ccc(OC)cc1	7	66	u	3	u	-2%
O=C(CN1CCOCC1)N/N=C/c1c(O)ccc2ccccc12	60	4	9.2µM*	28	7.3µM*	0%
O=S(=O)(Cc1cc(NCc2ccccc2)nc(-c2ccccn2)n1)c1ccccc1	39	-7	4.6µM*	-2	4.6µM*	x
CC[C@@H]1Cc2[nH]c(=O)[nH]c(=O)c2[C@H](c2ccc(Cl)cc2)O1	47	18	-13%	7	11%	1%
Cn1nc(-c2ccccc2)c(N2CCCCC2)cc1=O	-5	3	u	1	-4%	2%
CN(C#N)c1nc(N2CCOCC2)nc(N2CCOCC2)n1	0	6	u	5	u	-3%
Cc1cc2oc(=O)cc(CN3CCN(c4ccc(Cl)c(Cl)c4)CC3)c2cc1Cl	-9	2	-1%	2	-12%	-6%
O=C(COc1ccc(F)cc1)Nc1nnc(S(=O)(=O)N2CCc3ccccc32)s1	x	x	u	2	u	-2%
CCOC(=O)c1cnc2ccc(C(=O)OC)cc2c1Nc1cccc(C(=O)O)c1	40	16	10%	4	20%	x
COc1ccc(Oc2ccc(/C=N/NC(=O)c3cccnc3)cc2[N+](=O)[O-])cc1	u	-21	21µM*	-4	u	x
COc1ccc(CCNC(=O)c2cc3c(=O)n4cccc(C)c4nc3n(Cc3ccco3)c2=N)cc1OC	10	11	26µM*	-5	u	x
O=C(N/N=C/c1ccc2c(c1)OCO2)c1cc(-c2ccc(F)cc2)nc2ccccc12	-1	3	9.2µM*	0	15µM*	36%
COCCNC(=O)/C(C#N)=C/c1c(N2CCN(c3ccccc3)CC2)nc2ccccn2c1=O	-3	2	18µM*	-13	-30%	-11%
Cc1ccccc1S(=O)(=O)N1[C@@H](c2ccc(Br)cc2)C(C(=O)O)=CC[C@H]1c1ccc(Cl)cc1	5	-11	-24%	-27	-18%	1%
COc1ccc(N2CCN(C(=O)NC34CC5CC(CC(C5)C3)C4)CC2)cc1	39	1	23µM*	1	u	-7%
Cc1ccc(C(=O)Nc2cccc([N+](=O)[O-])c2)cc1S(=O)(=O)Nc1ccc(NC(=O)c2ccccc2)cc1	6	6	16µM*	-2	16µM*	1%
CCn1c(=O)c2cc(C(=O)N(C)c3ccccc3F)sc2c2ccccc21	-72*	6	15µM*	3	u	x
Cc1cc(NC(=O)CCN2CCN(C/C=C/c3ccccc3)CC2)ccc1Br	-82*	-17	u	-5	u	0%

From PubChem BioAssay
